Screens deposited in PubChem by National Center for Advancing Translational Sciences (NCATS).
Shown are actives, neighbours in structure and some others; about 12% of the full set was active somewhere.
Sfp PPTase inh = blocks B. subtilis Sfp PPTase activity; Potency, µM, for inactives: largest response in the series, negative = inhibition, actives largely listed as inhibitors; AID 1490; Q9F4F7; Biochemical Sfp PPTase activity, qHTS; hit rate 3.5% among 310,000;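 further: the enzyme is Sfp with the accession as filed and its product quenches rhodamine fluorescence; 0% = enzyme reaction without inhibitor and -100% = no enzyme wells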
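Buffer: 50 mM Hepes-Na pH 7.6, 10 mM MgCl2, 0.01% Nonidet P-40, 0.01% BSA. Enzyme 15 nM, pre-exposed to compound 15 min; substrates then added and fluorescence change tracked over 30 min.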
L3MBTL1 inh = inhibitors of human L3MBTL1; hit rate 0.66% among 230,000; Q9Y468; AID 485360; Potency, µM (titrated, usually from 57.1 µM), for the others: at the highest dose activity, negative = inhibition, hits mostly inhibitors; AlphaScreen L3MBTL1–H3K9me1 peptide binding; further: on the % scale 0 is the no-effect control and ±100 the full control effect; nearly all actives have a fitted effect of over 60% in size
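L3MBTL1 (50 nM) pre-complexed 30 min with biotinylated H3(1-15)K9me1 peptide (75 nM), then compounds added for 30 min at room temperature; AlphaScreen streptavidin donor/nickel chelate acceptor beads (10 ug/mL final) read after 30 min dark incubation.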
HP1b chromo inh = HP1-beta chromodomain-methylated histone interaction inhibition; hit rate 0.56% among 390,000; P83916; AID 540317; Potency, µM (highest dose often 114 µM), for inactives: at the top dose activity change, negative = inhibition, usual class: inhibitors; AlphaScreen HP1-beta / biotin-H3K9me3 peptide binding; further: nearly all actives have a fitted effect of over 70% in size
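AlphaScreen: HP1-beta (50 nM) preformed 30 min with biotin-H3(1-18)K9me3 peptide (50 nM) in PBS pH 7.4, 0.01% Tween-20. Compound added for 30 min at RT, then streptavidin donor/nickel chelate acceptor beads (10 ug/mL) for 30 min.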
BAZ2B block = BAZ2B (human) inhibition | AlphaScreen BAZ2B-H3K14Ac peptide displacement | Q9UIF8 | hit rate 4.4% among 360,000 | Potency, µM (doses to about 114 µM), without a hit: top-dose activity change, negative = inhibition, usual class: inhibitors; further: on the % scale 0 is the no-effect control and ±100 the full control effect; nearly all actives have a fitted effect of over 60% in size
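BAZ2B 50 nM plus b-H3(5-23)K14Ac 50 nM, PBS pH 7.4/0.01% Tween-20, 30 min RT; compound added (max 110 uM), 30 min RT; streptavidin donor/Ni-chelate acceptor beads 10 ug/mL final, 20 min dark; AlphaScreen read.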
G9a inh = inhibitors of human histone lysine methyltransferase G9a. G9a H3K9 monomethylation, AlphaScreen, 2 h. Potency, µM (top dose mostly 102 µM), for inactives: at the highest dose activity, negative = inhibition, most hits filed as inhibitors. hit rate 8.8% among 350,000; further: on the % scale 0 is the no-effect control and ±100 the full control effect; nearly all actives have a fitted effect of over 75% in size
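Compounds were preincubated with 20 nM G9a for 15 min, after which biotinylated H3K9 peptide (500 nM) and SAM (20 uM) started a 2 h room-temperature reaction. Monomethylated product was quantified by antibody-based AlphaScreen chemiluminescence.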
JMJD2A Tudor inh = blocks the human JMJD2A Tudor domain | hit rate 4.4% among 390,000 | O75164 | AlphaScreen JMJD2A-Tudor / H3K4me3 peptide binding | Potency, µM (series often up to 114 µM), for the others: at the highest dose activity change, negative = inhibition, usual class: inhibitors; further: on the % scale 0 is the no-effect control and ±100 the full control effect; nearly all actives have a fitted effect of over 50% in size
* marks the source's active call; other numbers are inactive results; ? = inconclusive; nt = no result given; ! = not confirmed by another sample; [ ] = remark or other dose. The call rests on the fitted dose curve; in most records, active means well fitted curve in the direction sought with a large enough effect; inconclusive means small, poorly fitted or top-dose-only effect, or another doubt; inactive means no such curve, though single readings can be large; an effect the other way counts as inactive or inconclusive. Potency means the concentration at half of the fitted maximal effect.

SMILES	Sfp PPTase inh	L3MBTL1 inh	HP1b chromo inh	BAZ2B block	G9a inh	JMJD2A Tudor inh
CSc1ccc(/C=N/N2CCN(Cc3ccc(Cl)cc3)CC2)cc1	-4%	nt	-12%	22µM*	?	?
CCOC(=O)c1c(NC(=O)CCC(=O)O)sc2c1CCCCC2	?	-5%	?	-5%	7.9µM*	?
c1ccc(Nc2c(-c3c[nH]c4ccccc34)nc3ccccn23)cc1	nt	nt	?	-26%	?	?
CCc1ccc(N/C(SC)=C(/C#N)C(N)=O)cc1	2%	?	21%	-35%	38%[0.501 µM]	-1%
CCCCc1ccc(NC(=O)c2cc(-c3ccc(C)c(F)c3)on2)cc1	nt	nt	1%	-7%	-10%[59 µM]	-24%
O=C(NCC1CCCO1)c1ccc(NS(=O)(=O)c2cccs2)cc1 (centres undefined)	?	-7%	10%	-34%	35µM*	?
Cn1c(=O)c2c(nc(CN3CCc4ccccc4C3)n2Cc2cccc(Cl)c2)n(C)c1=O	-6%	-13%	43%	-1%	8.9µM*	-27%
Cn1c(=O)n(Cc2ccccc2)c(=O)c2c1nc1n2CCN1c1ccccc1	nt	nt	30%	-15%	-30%[59 µM]	-14%
CCOC(=O)c1cccc(NS(=O)(=O)c2ccc(-c3coc(C)n3)cc2)c1	nt	nt	29%[57 µM]	-1%	2%[59 µM]	-10%
CCc1c(C)nc(N2CCOCC2)[nH]c1=O	-5%	-2%	3%	-7%	-2%[59 µM]	-11%
COC(=O)CSc1nnc(CNc2ccc(Cl)cc2)n1Cc1ccccc1	3%	0%	7%	?	56µM*	-21%
N#Cc1ccc(NCCNCC(=O)N2N=CCC2C#N)nc1 (centres undefined)	-14%	nt	nt	nt	nt	nt
CCCSc1ncc(Cl)c(C(=O)NCc2ccc(C)cc2)n1	nt	nt	38%	5%	15%[59 µM]	1%
O=C(COc1ccccc1)Nc1nc(-c2ccncc2)cs1	50µM*	nt	-19%	-13%	8.9µM*	-6%
COc1ccc(C2=CC3=C(Br)C(=O)C(C)(OC(=O)C4CCCC4)C(=O)C3=CO2)cc1 (centres undefined)	-5%	nt	?	79µM*	21%[12.7 µM]	50µM*
C/C(CC1(O)C(=O)Nc2ccccc21)=N\O (centres undefined)	16%	nt	19%	-13%	-3%[59 µM]	-11%
C/C=C/c1ccc(OCCOCCNCc2ccccc2)c(OC)c1	-13%	4%	-12%	50µM*	7.9µM*	28µM*
CN1CCC(Oc2ccccc2Sc2ccc(C(F)(F)F)cc2)CC1	-25%	-1%	11%	79µM*	?	?
CCN1CCC[C@H]1CNC(=O)c1c(O)c(Cl)cc(Cl)c1OC	11%	nt	37%	-24%	8.9µM*!	?
c1ccc(CN2CCC(=NNc3nc4ccccc4[nH]3)CC2)cc1	-6%	?	-3%	nt	-34%	?
FC(F)(F)c1ccccc1-c1nc(NCCN2CCOCC2)c2ccccc2n1	-5%	nt	nt	nt	6%[0.501 µM]	nt
COc1cc(N=Nc2ccc(C(=O)N(C)C)cc2)c(C)cc1N	nt	nt	20µM*	nt	nt	3.5µM*
CCc1nn2c(=O)c(S(=O)(=O)Nc3ccc(Br)cc3F)c(C)nc2s1	nt	nt	26%	-2%	-5%[59 µM]	1%
CCC(CO)Oc1cc(NCc2ccccc2C)c2ncn(C(C)C)c2c1 (centres undefined)	nt	-7%	1%	nt	nt	?
CC(=O)NC(c1ccccc1)c1cc(Cl)c2cccnc2c1O (centres undefined)	1%	-2%	32%	35µM*	nt	?
Cn1c(=O)c2cc(S(=O)(=O)NC(C(=O)Nc3cccc(F)c3)c3ccccc3)ccc2n(C)c1=O (centres undefined)	9%	nt	44%	-14%	18µM*	-13%
O=C1c2ccccc2NC(c2cccc(F)c2)N1Cc1ccco1 (centres undefined)	-19%	4.5µM*	13%	56µM*	?	-25%
